# Assay results from PubChem BioAssay (Tox21).
# Results filed as inconclusive are left out. Unmarked numbers belong to inactive results. Calls follow the shape of the dose curve; as a rule, active = well fitted cell-killing curve with a large enough effect in the repeat runs (not every such curve was filed as active); inconclusive = weak or mixed curves, or effect the other way; inactive = no such curve, though single readings can be large or run the other way.
# Experiment: qHTS assay to identify small molecule antagonists of the estrogen related receptor signaling pathway with the pleiotropic PPARgamma coactivator (PGC) from Tox21 10K library - cell viability counter screen (AID 1224840); also: nearly all actives have a fitted effect of over 40% in size
# Conditions: PGC/ERR reporter cells viability, CellTiter-Fluor, 17.5 h; series mostly up to 92.4 µM; viability change, negative = cytotoxic: at the top concentration
# Source text: National Center for Advancing Translational Sciences [NCATS]
# NIH Chemical Genomics Center [NCGC]
# U.S. Environmental Protection Agency [EPA]
# National Institutes of Environmental Health Sciences [NIEHS]
# National Toxicology Program [NTP]
# U.S. Food and Drug Administration [FDA]
# Estrogen related receptors (ERRs), the first orphan nuclear receptors discovered, play an important role in the control of cellular energy metabolism. ERRs are required for high-energy production in response to the environmental challenges. The pleiotropic PPARgamma coactivator (PGC) is a major partner of ERR and a key regulator in energy homeostasis. Together they have been implicated in the etiology of metabolic disorders such as Type 2 diabetes and metabolic syndrome. ERR-alpha was also identified as an adverse marker for breast cancer progression; ERR-alpha-positive tumors have a poor prognosis. To screen and to identify environmental compounds that perturb the ERR and PGC/ERR signaling pathways could provide valuable information for potential therapeutic or preventive measures in the treatment of metabolic disease. To differentiate true PGC/ERR antagonists or agonist from cytotoxic substances, the assay is multiplexed with cell viability assay.
# Tox21 Assay Protocol Summary:
# The PGC/ERR cells were dispensed at 2,000 cells/5 ul/well in 1536-well white plates using a Multidrop dispenser. After the assay plates were incubated at a 37 C/5% CO2 incubator for 6 hours, 23 nL of compounds dissolved in DMSO, positive and negative controls or DMSO only was transferred to the assay plate by a pin tool. The plates were incubated at 37 C for 17.5 hours. 1 ul/well of CellTiter-Fluor reagent was added into the assay plates using a Flying Reagent Dispenser. After 30-minute incubation at 37 C/5% CO2, the fluorescence intensity in the plates was measured using a ViewLux plate reader.
# % is scaled to controls: 0 for no effect and ±100 for the full control effect.
row,SMILES,"viability change, negative = cytotoxic"
1,CO[Si](OC)(OC)OC,-0.254%
2,Cc1ccc(N)cc1[N+](=O)[O-],0.278%
3,O=c1[nH]c(=O)n([C@H]2O[C@H](CO)[C@@H](O)[C@@H]2O)cc1/C=C\Br,-2.79% [at 42.5 µM]
4,CN1[C@@H]2CC[C@H]1CC(NC(=O)n1c(=O)[nH]c3ccccc31)C2 (stereo not given in full),4.26% [at 42.5 µM]
5,C=CCOCC(O)CS(=O)(=O)O (stereo not given),0.992%
6,CCCCCCC(=O)OCC,6.63%
7,CC(C)COC(=O)c1ccccc1O,-0.479%
8,C#CC(O)C(CC)CCCC (stereo not given),5.35%
9,Cc1nc(-c2ccc(OCC(C)C)c(C#N)c2)sc1C(=O)O,-0.325% [at 42.5 µM]
10,NC(=O)Nc1nc2ccccc2[nH]1,0.488%
11,Nc1ccn(C2CO[C@H](CO)O2)c(=O)n1 (stereo not given in full),5.58% [at 42.5 µM]
12,NC(N)=NS(=O)(=O)c1ccc(N)cc1,2.81% [at 42.5 µM]
13,CCN1CCCC(OC(=O)C(c2ccccc2)c2ccccc2)C1 (stereo not given),-12.3% [at 42.5 µM]
14,NC(=O)c1ncn([C@@H]2O[C@H](CO)[C@@H](O)[C@H]2O)c1O,-7.4% [at 42.5 µM]
15,O=C(O)c1ccc[n+]([O-])c1,5.98% [at 42.5 µM]
16,CC(C)c1ccc2oc3nc(N)c(C(=O)O)cc3c(=O)c2c1,0.549% [at 42.5 µM]
17,c1ccc(SCCSc2ccccc2)cc1,2.17%
18,CCCC(=O)O[C@]1(C(=O)CCl)[C@@H](C)C[C@H]2[C@@H]3CCC4=CC(=O)C=C[C@]4(C)[C@@]3(F)C(=O)C[C@@]21C,-12.2% [at 42.5 µM]
19,CC12CCC(CC1=O)C2(C)C (stereo not given),9.86%
20,CC(C)N1C(=O)c2ccccc2C1=O,0.904%

row,SMILES,"viability change, negative = cytotoxic"
1,COc1cccc(Br)c1,3.72%
2,CC(C)(C)CC(C)(C)N,1.26%
3,C=C(C)C(=O)NCCC[N+](C)(C)C,4.37%
4,OC1OC[C@@H](O)[C@H](O)[C@H]1O (stereo not given in full),8.88%
5,C#CC(C)(O)CC(C)C (stereo not given),-0.0951%
6,CCOC(=O)[C@H](CCc1ccccc1)N[C@@H](C)C(=O)N1CCC[C@H]1C(=O)O,12.7% [at 42.5 µM]
7,CC(C)[N+](C)(C)CC(O)COc1cccc2ccccc12 (stereo not given),-0.891% [at 42.5 µM]
8,O=C1C(CCS(=O)c2ccccc2)C(=O)N(c2ccccc2)N1c1ccccc1 (stereo not given),5.82% [at 42.5 µM]
9,CCCCNc1ccccc1,10.3%
10,CN(C)CCOC(c1ccc(Cl)cc1)c1ccccn1 (stereo not given),-11.4% [at 42.5 µM]
11,CC(C)(C)N(CCO)CCO,9.14%
12,O=C(CCOCCOCCOCCOCCC(=O)Nc1c(I)cc(I)c(C(=O)O)c1I)Nc1c(I)cc(I)c(C(=O)O)c1I,14.5% [at 42.5 µM]
13,COC[C@H](c1ccc(C(F)(F)F)cc1)N1CCN(C2(C)CCN(C(=O)c3c(C)ncnc3C)CC2)C[C@H]1C,4.39% [at 42.5 µM]
14,CC(=O)c1ccc(C)cc1,7.45%
15,CC(C)CCCC(C)NCCC(C)C (stereo not given),8.76% [at 42.5 µM]
16,C=CCOc1nc(OCC=C)nc(OCC=C)n1,0.745%
17,NC(=O)c1ncn([C@@H]2O[C@H](CO)[C@@H](O)[C@H]2O)c1N,12.9% [at 42.5 µM]
18,CC/C=C\CCCCO,-13.8%
19,CC(C)CCCCCCN,8.73%
20,O=S(=O)(O)c1ccccc1O,9.6%
